# Measurements: ChEMBL document CHEMBL3988442, “University of Dundee, Small-Polar-MMV Screening Library” (2021)
# Among all 48,000 compounds or so, about 13,000 (27%) showed an effect of 50% or more. This is one part of the list.
# Tested on: Wolbachia pipientis
# Experiment: Anti-Wolbachia Cell-Based Screen
# Type: functional
# Parameters: scale not given: in the data most compounds retested in dose-response had high values
# Conditions: 5 µM
row,SMILES,Percent Effect [%]
1,CCOCC1CN(C(=O)c2cccnc2)Cc2cnn(C)c21 (configuration not stated),105
2,CC(C)(C)c1nnc(CN2CCCC(Cn3cncn3)C2)o1 (configuration not stated),3.207
3,COC1CCN(S(=O)(=O)N2CC[C@@](O)(C3CCC3)[C@H](C)C2)CC1,-8.21
4,CCNC(=O)Nc1ccc2c(ccn2CC(=O)N(CC)CC)c1,-5.513
5,Cc1nc(O)cc([C@@H]2CN(C(=O)C3CC3)C[C@H]2c2ccccc2F)n1,114.1
6,CCCc1c(C(=O)N2CCN(c3ncccn3)CC2)cnn1C,-7.534
7,CCn1c(CN(C)C)nnc1C1CCN(Cc2ccc(C)s2)CC1,-25.38
8,O=C(O)C(F)(F)F.O=C1[C@H]2CN(CC3CCOCC3)C[C@H]2CN1Cc1cccc(F)c1,-3.595
9,Cn1ccnc(Nc2ccc3c(c2)CCN3C(=O)c2cccnc2)c1=O,-3.992
10,CC(C)(C)c1cc(CN2CCOC(CN)C2)n[nH]1 (configuration not stated),-6.517
11,C1CCN(CCOC2CCNCC2)CC1,5.861
12,Cc1nc(-c2ccccc2)nc2c1CCN(Cc1nccn1C)CC2,118.4
13,O=C1NCC(C(=O)Nc2ncc(Cc3ccccc3F)s2)N1 (configuration not stated),80.55
14,Cc1cnn(CC(C)NCC(=O)NCCc2cccs2)c1 (configuration not stated),-55.8
15,CN1CCN(C2CCN(Cc3ccc(Cl)cc3)CC2)C1=O,-21.74
16,c1cc(CNc2ccc(-c3nc(C4CC4)no3)cn2)no1,-4.81
17,CC(C)N1[C@H](CN2CCCC2)C[C@@H]2CN(C(=O)c3ccoc3)CC[C@@H]21.O=C(O)C(F)(F)F.O=C(O)C(F)(F)F,-8.643
18,O=C1CC(C(=O)Nc2nnc(-c3cccs3)[nH]2)c2ccccc2N1 (configuration not stated),-3.979
19,Cc1cc2c(cc1Cl)C=CC1(CCN(CC(=O)NC3CCCC3)CC1)O2,121.2
20,O=C1c2cccnc2OC(CN2CCOCC2)CN1CC1CC1 (configuration not stated),142
21,CC(C)[C@@H]1CN(C(=O)CN(C)Cc2ccccc2)C[C@H]1C(=O)O,-19.29
22,O=C(c1csc(Br)c1)N1CCCC(n2ccnc2)C1 (configuration not stated),-1.444

row,SMILES,Percent Effect [%]
1,Cc1nc(C(NC(=O)CN(C)C(C)C)c2ccccc2F)no1 (configuration not stated),-8.62
2,CCc1nccn1C1CCCN(C(=O)c2ccnc(N(C)C)c2)C1 (configuration not stated),1.194
3,CC(=O)N1CC(=O)N(c2cnn(C)c2)CC12CCN(Cc1cccs1)C2.O=C(O)C(F)(F)F (configuration not stated),106.8
4,Cc1nc(CN2CCC(CNC(=O)C3(C#N)CCCC3)CC2)oc1C,-2.689
5,Cc1cnn(CCC(=O)N2CCN(c3ncccc3Cl)CC2)c1,8.116
6,CCOC(=O)C1CN(CC2CC2)Cc2ncn(CC)c21.O=C(O)C(F)(F)F (configuration not stated),1.772
7,O=C(c1ccc(O)nc1)N1CCN(C(=O)c2ccc(F)cc2F)CC1,-4.376
8,Cc1nc[nH]c1CN1CCCn2nc(CN3CCC(F)(F)CC3)cc2C1,5.091
9,CC(c1nccs1)n1cc(-c2cc(CN3CCCCC3)cs2)nn1 (configuration not stated),17.2
10,O=S1(=O)CCC(c2nc(-c3cccc(Br)c3)no2)C1 (configuration not stated),-8.148
11,O=C(CN1CCc2ccccc21)NCc1ccc(Cl)cc1,-3.042
12,NCCN1C(=O)CC[C@H]2CN(Cc3ccc4occc4c3)CC[C@H]21,-1.233
13,CCC[C@]12CN3C[C@](CCC)(CN(C1)C3c1[nH]c(=O)[nH]c(=O)c1C)C2=O (some centres not stated),113.9
14,CC(=O)N1CCC(NC(=O)N2CCCC2c2ccsc2)CC1 (configuration not stated),-39.95
15,O=C(NCCCN1CCOCC1)C(OC1CCCC1)c1ccccc1 (configuration not stated),-5.979
16,CN(Cc1nnc(-c2ccco2)o1)CC1CCCN1c1cccnn1 (configuration not stated),6.587
17,COc1ccc(CN(C)C(=O)NCc2c(C)cc(C)[nH]c2=O)cc1,-0.4347
18,OCc1ccc(CN2CCC(n3cc(-c4ccsc4)nn3)CC2)o1,-3.234
19,O=C(NCC(=O)N1CC2(CCCC2)c2c(F)cccc21)C1CC1,-3.819
20,Cl.NCC(=O)N1CCCC1c1n[nH]cc1-c1ccccc1F (configuration not stated),132.3
21,CC(CCc1ccccc1)NC(=O)CNCCCN1CCOCC1.O=C(O)C(=O)O (configuration not stated),7.217
22,Cn1nnc2c1C(COCC1CC1)CN(C(=O)Cc1ccccn1)C2 (configuration not stated),3.096

row,SMILES,Percent Effect [%]
1,O=C(O)C(F)(F)F.c1nc2c(c(-c3ccsc3)n1)CCN(Cc1ccoc1)CC2,-2.066
2,O=C(N1CCCC(n2cncn2)C1)C1(c2cccc(F)c2)CCCC1 (configuration not stated),112.9
3,CCC(C)(CNC(=O)Nc1nncs1)N1CCOCC1 (configuration not stated),-7.544
4,Cc1ccccc1C(=O)N1CCC2(CCC(C(=O)NCC3CC3)O2)CC1 (configuration not stated),104
5,O=C([C@@H]1CCCN1c1nccc(Nc2ccccc2)n1)N1CCCCC1,107.6
6,O=C([C@H]1C[C@H]2[C@H](CCN2Cc2cccs2)O1)N1CCOCC1,91.43
7,Nc1cc2c(nn1)CCN(C(=O)c1csc(-c3cccs3)n1)C2,-8.113
8,CN(C)CC(O)Cn1cc(NCc2ccc(Br)cc2)cn1 (configuration not stated),110.4
9,CN1C(=O)CC2(CCN(S(=O)(=O)N(C)C)CC2)c2ccccc21,-6.476
10,CC(C)(C)c1cc(=O)[nH]c(-c2ccccc2CN2CCC[C@@H](O)C2)n1,-11.42
11,CN(Cc1ccc(F)cc1)[C@@H]1CN(S(=O)(=O)N(C)C)C[C@H]1O,124.5
12,Cc1cnn(CC2CCCCN2Cc2nc(-c3ccoc3)no2)c1 (configuration not stated),6.468
13,Nc1ncc(CN2CCC(CCC(=O)NC3CC3)CC2)cn1,2.927
14,COc1ccc(S(=O)(=O)N2CC(CC(=O)O)c3ccccc32)cc1 (configuration not stated),-7.807
15,CCOC(=O)[C@]12CCCN(Cc3ccco3)C[C@H]1CN(S(C)(=O)=O)C2.O=C(O)C(F)(F)F,113.6
16,CN(Cc1nccn1C)C(=O)C1COCC(=O)N1Cc1ccccc1 (configuration not stated),-8.994
17,CN(Cc1cccnc1)Cc1cn2c(n1)CN(C1CCOC1)CC2.O=C(O)C(F)(F)F.O=C(O)C(F)(F)F.O=C(O)C(F)(F)F (configuration not stated),86.19
18,CN(C)S(=O)(=O)N1CCN(c2ccnc(N3CCCCC3)n2)CC1,2.063
19,CNC(=O)[C@@H]1C[C@H](N)CN1S(=O)(=O)c1cc(C)c(Cl)cc1C,4.211
20,COc1ccc2c(c1)C(C(=O)N(C)CCc1cnn(C)c1)CC(=O)N2 (configuration not stated),2.797
21,Cc1ncc(CNC(CCO)C2CCCCC2)s1 (configuration not stated),-8.339
22,O=C(O)c1ncccc1OCC(F)(F)F,2.885

row,SMILES,Percent Effect [%]
1,COCCN1CCN(CCCc2nnnn2-c2ccccc2)CC1,-6.154
2,CN1CCN(C(=O)Cn2nc(C(F)(F)F)c(Br)c2C2CC2)CC1,120.3
3,Cc1ccc(-n2c(COC(C)C)n[nH]c2=O)cc1,-8.363
4,CN(C)C(=O)N[C@H]1CN(Cc2ccc3c(c2)OCO3)[C@@H]2CCCO[C@H]12.O=C(O)C(F)(F)F,93.48
5,COc1ccccc1NC(=O)NCC(O)c1ccc(F)cc1F (configuration not stated),114.6
6,N#CCCN1CCN(S(=O)(=O)c2ccc(Cl)s2)CC1,101.8
7,Cl.Cl.O[C@@H]1C[C@@](CNCc2cccc(Cl)c2)(COc2cnccn2)C[C@@H]1O,-20.67
8,Cn1ccnc1C(O)c1ccccc1N1CCN(Cc2cccs2)CC1 (configuration not stated),123.9
9,Cc1nc(C)n(CC2CCCN2CCC(=O)N2CCCCC2)n1 (configuration not stated),145.3
10,CC(C)C(=O)N1CCN(Cc2ccccn2)CC2(CC(=O)N(C)C2)C1.O=C(O)C(F)(F)F.O=C(O)C(F)(F)F (configuration not stated),98.24
11,Cc1ccc2cc(C(=O)N3CCN(S(C)(=O)=O)CC3)[nH]c2c1,-2.597
12,NC(=O)c1cccc(CC2CCN(C(=O)CCc3cccc(F)c3)C2)c1 (configuration not stated),-3.46
13,O=C(CCn1cncn1)N1CCCC(CO)(CCCc2ccccc2)C1 (configuration not stated),16.2
14,COc1cc(OC)cc(-c2cc(CN)nc3ccnn23)c1.Cl,104.2
15,O=C(CN1CCc2cncnc2C1)NCCOc1ccccc1,-0.7298
16,Cn1cnnc1CNC(=O)c1ccc(Br)cc1O,-16.68
17,Cc1occc1C(=O)N1CCc2ncnc(-c3cnn(C)c3)c2CC1,2.959
18,Cc1ccc(OC2(C(=O)O)CCN(C(=O)c3cc(C)oc3C)CC2)cn1,-11.44
19,Cc1nnsc1C(=O)N1CCCC(c2nccn2Cc2cscn2)C1 (configuration not stated),19.06
20,COCC(=O)N1CCOC(c2cccc(-c3cncnc3)n2)C1 (configuration not stated),151.1
21,Cc1ccc(F)c(NCC(C)(C)S(C)(=O)=O)c1,-3.079
22,Cc1nccn1C1CCCN(C(=O)c2cnn(C)c2C2CC2)C1 (configuration not stated),89.3

row,SMILES,Percent Effect [%]
1,Cc1nonc1CC(=O)N1C[C@@H]2CC[C@H](C1)N(Cc1ccccc1)C2=O,-22.99
2,Cc1ccc2c(-c3nc4c([nH]3)CCNC4C(=O)O)cccc2n1 (configuration not stated),0.6964
3,CN1CCN(C(=O)c2n[nH]c3c2CCN(Cc2nccs2)C3)CC1,-5.603
4,CCC(CC(=O)NS(=O)(=O)C(C)C)c1ccccc1 (configuration not stated),10.71
5,CCOCC1CN(Cc2cnn(C)c2)Cc2ncn(CC3CC3)c21 (configuration not stated),-8.097
6,c1csc(-c2noc(C3CCCOC3)n2)c1 (configuration not stated),-23.77
7,CC(=O)NC(=O)C1(CCCc2ccncc2)CCN1 (configuration not stated),96.13
8,CCN(C)C(=O)c1cccc(S(=O)(=O)NCCc2csc(N)n2)c1,-2.209
9,COC(=O)N1CCC(Nc2cccc(F)c2C#N)CC1,6.326
10,CS(=O)(=O)CCC(=O)N1CCC(c2ccc(F)c(F)c2)CC1,-5.239
11,CC(C)(C)c1cc(NC(=O)C2COCCO2)n(-c2ccccn2)n1 (configuration not stated),-13.16
12,COCCN(C)C[C@@H]1CN(c2nc(C)cc(C)n2)C[C@@H]1CO,106.7
13,O=C1COC2(COCCN(c3cnccn3)C2)CN1c1cccc(F)c1 (configuration not stated),-3.492
14,O=C(CS(=O)(=O)C1CCCC1)NC1CCCc2cc(OC(F)F)ccc21 (configuration not stated),-7.219
15,CSc1ccc(C(=O)N2C[C@H]3CC[C@@H]2CN(Cc2ccccc2)C3)cc1,17.05
16,Cc1cccc(OCCNC(=O)CN2CCCC2Cn2cccn2)c1 (configuration not stated),-3.043
17,Cc1cc(NC(=O)CNCc2csc(-c3ncccn3)n2)ccc1Cl,12.11
18,O=C(c1ccncc1)N1CCC(Cc2cnc3[nH]ccc3c2)CC1,127.1
19,CCOc1c(OC)cc(/C=C/c2ncc(C(=O)NC)s2)cc1OC,-0.7468
